HIF-2a block: inhibitors of HIF-2a. 786-0 RCC cells HIF-2a reporter, luciferase luminescence, overnight. inhibition, % at 18.8 µM. hit rate 0.72% among 360,000;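 active = inhibition of the luminescence signal of 40% or more relative to plate controls, in a single-dose primary screen at 18.75 µM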
CF NFkB block: blocks PAF-induced NF-kB reporter in cystic fibrosis cells. hit rate 0.86% among 360,000. inhibition, % at 5 µM. KKLEB NF-kB-GFP reporter, GFP fluorescence overnight;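 active = at least 50% inhibition at 5 µM, scaled per plate between neutral and stimulator controls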;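 note: PAF is a Pseudomonas aeruginosa culture filtrate used as stimulus; plate controls were PAF-stimulated DMSO wells for no effect and unstimulated DMSO wells for full effect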
Shn3 inh set2: inhibitors of Schnurri-3 3'UTR reporter in osteoblasts; Clone20 osteoblast Shn3 3'UTR firefly luciferase, 24 h; inhibition, % at 12.5 µM; hit rate 0.52% among 360,000;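 active = mean inhibition of at least 75% with every replicate also reaching 75%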;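 note: 0% = median of neutral control wells and 100% = pilot-screen positive control compound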
KKLEB tox: counter-screen for CF NF-kB inhibitors: cytotoxicity | KKLEB CF airway cells viability, ATPlite luminescence, overnight; stronger effect = lower value; cells stimulated with P. aeruginosa culture filtrate | activity change (cytotoxicity), % at 5 µM | hit rate 0.36% among 360,000 | AID 602141;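 active = corrected activity change at or below -50% at 5 µM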
Peg3 prom inh-1: Peg3 promoter activity inhibition; HeLa PEG-Prom luciferase reporter, luminescence, overnight; inhibition, % at 20 µM; hit rate 1.7% among 360,000;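 active = inhibition of at least 50% at 20 µM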
Peg3 prom inh-2: confirmation of Peg3 promoter inhibitors; inhibition, % at 20 µM; hit rate 84% among 1,300; shares compounds with Peg3 prom inh-1; HeLa PEG-Prom luciferase reporter, luminescence, overnight; AID 602417;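 active = at 20 µM dose, 40% or more inhibition averaged across four replicates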
* marks the source's active call; other numbers are inactive results. Rows were chosen to be rich in hits. Some 2.6% of all compounds tested hit in one or more screens of this group.

What do the screens show for `CC(C)CCC1(C)NC(=O)N(CC(=O)NCC(=O)Nc2ccc(F)c(F)c2F)C1=O` (stereo unspecified)?
HIF-2a block: 14; CF NFkB block: 9; Shn3 inh set2: 6; KKLEB tox: 2; Peg3 prom inh-1: 15

How did CC(C)(C)c1ccc(C(=O)Nc2nnc(SCC(=O)NCC3CCCO3)s2)cc1 (stereo unspecified) do in these assays?
HIF-2a block: -1; CF NFkB block: -2; Shn3 inh set2: -18; KKLEB tox: -62*; Peg3 prom inh-1: -41

How did O=[N+]([O-])c1cc(Cl)ccc1Sc1cccc2cccnc12 do in these assays?
HIF-2a block: -14; CF NFkB block: 4; Shn3 inh set2: -2; KKLEB tox: -6; Peg3 prom inh-1: 5

How did CN(C)C=NC(=O)c1[nH]c2ccc(Cl)cc2c1-c1ccccc1 do in these assays?
HIF-2a block: 25; CF NFkB block: 22; Shn3 inh set2: -41; KKLEB tox: 2; Peg3 prom inh-1: 72*; Peg3 prom inh-2: 81*

Results for Clc1ccc(-c2nnc(-c3ccccc3)c(N3CCSCC3)n2)cc1 ?
HIF-2a block: -33; CF NFkB block: 6; Shn3 inh set2: 16; KKLEB tox: -15; Peg3 prom inh-1: -5

What do the screens show for `CCCSCCCNC(=O)Cn1nc(CC)n2c(cc3c(OC)cccc32)c1=O`?
HIF-2a block: 21; CF NFkB block: -1; Shn3 inh set2: 0; KKLEB tox: -6; Peg3 prom inh-1: 54*; Peg3 prom inh-2: 18

How did CC(=O)c1ccc(Nc2nc(C(N)CCc3ccccc3)cs2)cc1 (stereo unspecified) do in these assays?
HIF-2a block: 9; CF NFkB block: -6; Shn3 inh set2: 18; KKLEB tox: -18; Peg3 prom inh-1: 17

What do the screens show for `COc1cccc(/C=N/NC(=O)c2c(C)nc3ccc(Cl)cn23)c1O`?
HIF-2a block: 2; CF NFkB block: -14; Shn3 inh set2: 90*; KKLEB tox: 0; Peg3 prom inh-1: 56*; Peg3 prom inh-2: 71*

How did Cc1nn(-c2ccccc2)c2c1C(c1ccc([N+](=O)[O-])cc1)N1C(=N2)C(=O)Nc2ccccc21 (stereo unspecified) do in these assays?
HIF-2a block: 2; CF NFkB block: 12; Shn3 inh set2: -3; KKLEB tox: -9; Peg3 prom inh-1: 53*; Peg3 prom inh-2: 50*

Results for COc1cc(CNC(C)(C)CO)cc(Br)c1OCc1ccc(Cl)cc1 ?
HIF-2a block: -18; CF NFkB block: 13; Shn3 inh set2: 2; KKLEB tox: -11; Peg3 prom inh-1: 81*; Peg3 prom inh-2: 91*

What do the screens show for `C=CC[n+]1c(-c2ccccc2)csc1NC(C)(C)C`?
HIF-2a block: 6; CF NFkB block: -8; Shn3 inh set2: -8; KKLEB tox: 16; Peg3 prom inh-1: 11

What do the screens show for `CC(=O)c1sc2c(c1OC(=O)c1ccc(Cl)cc1Cl)c(=O)n(-c1ccccc1)c(=S)n2-c1ccccc1`?
HIF-2a block: 37; CF NFkB block: 54*; Shn3 inh set2: -9; KKLEB tox: -17; Peg3 prom inh-1: 80*; Peg3 prom inh-2: 59*

How did C(=Cc1c[nH]c2ccccc12)c1ccc2ccccc2n1 do in these assays?
HIF-2a block: 18; CF NFkB block: -60; Shn3 inh set2: 30; KKLEB tox: -24; Peg3 prom inh-1: 72*; Peg3 prom inh-2: -4

What do the screens show for `c1ccc(CN=C(NCc2ccccc2)NCc2ccccc2)cc1`?
HIF-2a block: 10; CF NFkB block: 2; Shn3 inh set2: 83*; KKLEB tox: -7; Peg3 prom inh-1: 90*; Peg3 prom inh-2: 88*

Results for O=C(NCCS(=O)(=O)NCc1ccccc1)c1ccc2c(c1)OCO2 ?
HIF-2a block: 7; CF NFkB block: 21; Shn3 inh set2: -3; KKLEB tox: 5; Peg3 prom inh-1: 5

Results for CCOC(=O)C1CCCN(C(=O)COc2ccc(S(=O)(=O)N3CCOCC3)cc2)C1 (stereo unspecified) ?
HIF-2a block: 20; CF NFkB block: 6; Shn3 inh set2: -3; KKLEB tox: 10; Peg3 prom inh-1: 7

What do the screens show for `CCn1cnc2c(Nc3cc(F)cc(F)c3)nc(C#N)nc21`?
HIF-2a block: -197; CF NFkB block: 14; Shn3 inh set2: -2; KKLEB tox: -18; Peg3 prom inh-1: -145
